From PubChem BioAssay (NCATS) come the findings set out here.

Records with an inconclusive call do not appear. Calls of active or inactive are those of the source. Unless noted, the call rests on the fitted dose curve; in most records, active means well fitted curve in the direction sought with a large enough effect; inconclusive means small, poorly fitted or top-dose-only effect, or another doubt; inactive means no such curve, though single readings can be large; an effect the other way counts as inactive or inconclusive.

In experiment [1] the target is Lysosomal acid glucosylceramidase (Homo sapiens) (UniProt P04062). As to the kind of experiment: Glucocerebrosidase-p2 (AID 348; in the data active means potency below about 10 µM; further: potency means the concentration at half of the fitted maximal effect). To be noted: purified GBA, blue fluorogenic substrate, 40 min. The method in brief:
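Normal human glucocerebrosidase (0.2 nM) with blue fluorogenic substrate (80 uM final) in citrate/phosphate pH 5.9 with 10mM sodium taurocholate, 0.01% tween-20; 40 min RT, NaOH/glycine stop; fluorescence Ex 365/Em 440; AC50 from a titration from 0.6 nM upwards.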

Experiment [2] addresses Cytochrome P450 1A2 (Homo sapiens) (UniProt P05177). Briefly: p450-cyp1a2 (AID 410; calls by dose curve; further: potency means the concentration at half of the fitted maximal effect). In short, it runs like this:
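Luminescent demethylation readout: Luciferin-ME (100uM, equal to Km) turned over by 20nM CYP1A2 for 60 min at room temperature after NADPH regeneration addition, following 10 min compound preincubation. Normalization used 57 uM furafylline as full inhibition.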

Experiment [3] in a line: Stat Signaling Pathway (AID 446; active means well fitted curve in either direction with a large enough effect, not every such curve was filed as active;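 further: ME-180 cervical cancer cells given 40 pM IL-6 alongside compound; SIE-controlled beta-lactamase reporter measured as 460/530 nm FRET emission ratio; on the % scale 0 is the no-effect control and ±100 the full control effect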). To be noted: ME-180 SIE beta-lactamase reporter, IL-6 stimulated, 5 h; at 7.69 µM (top of the series) unless noted. In short, it runs like this:
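Normalization used AC90 stimulation (300 pM IL-6) and AC90 inhibition (125 nM pan-JAK inhibitor at 40 pM IL-6). The underlying signal is SIE-driven beta-lactamase in ME-180 cells after 5 h IL-6 exposure with compound.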

The target of experiment [4] is Glucocorticoid receptor (Homo sapiens) (UniProt P04150). Briefly: GR-GFP Redistribution (AID 450;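 active means compounds whose dose series gives a full or clear partial fitted curve of increased nuclear translocation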; further: potency means the concentration at half of the fitted maximal effect). To be noted: U2OS GR-GFP nuclear translocation, laser cytometry, 2 h.
For experiment [5] the target is unchanged. As to the kind of experiment: GR-EFC Redistribution (AID 451; calls by dose curve; further: potency means the concentration at half of the fitted maximal effect). Particulars: CHO-K1 GR-EFC translocation, beta-gal luminescence, 2 h. In short, it runs like this:
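CHO-K1 cells stably expressing nuclear-localized β-gal enzyme acceptor and GR fused C-terminally to the enzyme donor fragment; ligand-driven nuclear translocation restores β-gal by complementation. Compounds titrated up to 46 uM final, 2 h at 37 °C; luminescence read.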

Experiment [6] concerns the target 3',5'-cyclic-AMP phosphodiesterase 4B (Homo sapiens) (UniProt Q07343). As to the kind of experiment: qHTS Assay for Inhibitors of PDE-IV (AID 607; active means well fitted activation curve with a large enough effect in the main read-out, with a control signal flat, not every such curve was filed as active; further: % of control where 0% means no effect). The method in brief:
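HEK293 ACTOne cells with CNG channel (1000/well), endogenous PDE4; membrane potential dye, compounds up to 22.9 uM final. Fluorescence Ex 535/Em 590; RO 20-1724 (100 uM final) as reference.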

Experiment [7] can be described thus: qHTS Assay for Identification of Small Molecule Agonists for Hypoxia Response Element Signaling Pathway (AID 914; active means well fitted activation curve with a large enough effect in the signal ratio, with a control signal flat, not every such curve was filed as active; the % refers to the signal ratio; further: potency means the concentration at half of the fitted maximal effect). Particulars: ME-180 HRE-bla reporter, beta-lactamase ratio, CoCl2, 17 h; activation: stronger effect = higher value. The method in brief:
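Read-out: CCF4 FRET ratio of 460nm to 530nm emission (excitation 405nm) after 2.5 hours at room temperature, taken from HRE-bla ME-180 cells that had been exposed to compound and EC50 CoCl2 for 17 hours.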
In general terms: Quantitative high-throughput screening tests each substance at several concentrations.

Experiment [8] can be described thus: qHTS Assay for Lipid Storage Modulators (AID 1519; calls by dose curve). To be noted: Drosophila S3 cells, BODIPY lipid droplet/cell ratio, laser cytometry, cells loaded with oleic acid; for activity change, negative = inhibition: at 57.5 µM (top of the series). In short, it runs like this: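 Cells seeded at 5,000 per well were treated with compounds over a concentration series and loaded with oleic acid (400 uM, as added). Lipid droplet fluorescence (488 nm excitation, 500-530 nm channel) was read by laser-scanning cytometry and normalized to 20 uM Triacsin C.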

Experiment [9] deals with Dual specificity protein kinase CLK4 (Homo sapiens) (UniProt Q9HAZ1). Briefly: qHTS Assay for Inhibitors of CDC-like Kinase 4 (Kinase-Glo Assay) (AID 1770). Further: on the % scale 0 is the no-effect control and ±100 the full control effect; nearly all actives have a fitted effect of over 65% in size. In short, it runs like this: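 Luminescent ATP-depletion read-out (Kinase-Glo) after 4.5 h room-temperature reaction of Clk4 (25 nM final) with RS peptide (100 uM) and ATP (1 uM), pH 7.5 Tris buffer with MgCl2 and DTT.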

The target is the same in experiment [10]. Briefly: qHTS Assay for Inhibitors of CDC-like Kinase 4 (ADP-Glo Assay) (AID 1771). Further: on the % scale 0 is the no-effect control and ±100 the full control effect; nearly all actives have a fitted effect of over 70% in size. In short, it runs like this: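 ADP production was read by ADP-Glo luminescence after residual ATP depletion, following 1 h room-temperature reaction of 25 nM Clk4, 1 uM ATP and 100 uM RS peptide with MgCl2, EGTA, DTT and Triton X-100.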
Experiment [11] concerns the target Ubiquitin carboxyl-terminal hydrolase 1 (Homo sapiens) (UniProt O94782). Briefly: Inhibitors of USP1/UAF1: Pilot qHTS (AID 504865).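 Further: rhodamine fluorescence freed from ubiquitin-rhodamine substrate followed over time; top concentration of the series differs between compounds; on the % scale 0 is the no-effect control and ±100 the full control effect; nearly all actives have a fitted effect of over 35% in size.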 In short, it runs like this:
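Deubiquitinase activity followed as kinetic rhodamine fluorescence release from 150 nM Ub-Rho. 1 nM USP1/UAF1 with compound, after 15 min room-temperature preincubation, in HEPES pH 7.8 buffer containing TCEP, EDTA, BSA and Tween-20.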

The nature of experiment [12]: Primary qHTS for inhibitors of nuclear receptor binding SET domain protein 2 (NSD2) in an isogenic RCH-ACV NSD2 p.E1099K mutant (9B) (AID 1645876). Further: potency means the concentration at half of the fitted maximal effect; nearly all actives have a fitted effect of over 70% in size.
The nature of experiment [13]: Primary qHTS for inhibitors of nuclear receptor binding SET domain protein 2 (NSD2) in an RCH-ACV wild type WT cells (2C) (AID 1645877). Further: potency means the concentration at half of the fitted maximal effect; nearly all actives have a fitted effect of over 70% in size.
The target of experiment [14] is Glutathione peroxidase 1 (Homo sapiens) (UniProt P07203). Briefly: Primary qHTS Assay for Inhibitors of Recombinant Selenoprotein Glutathione Peroxidase 1 (GPX1) (AID 1845191). Further: nearly all actives have a fitted effect of over 65% in size. In short, it runs like this: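 GPX1 10 nM, GR 100 nM, GSH 1 mM, NADPH 0.5 mM, CHP 0.5 mM (final). 30-min cpd preincubation, RT. Ex340/Em450 read t=0, t=15 min.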
For experiment [15], the target named is Phospholipid hydroperoxide glutathione peroxidase GPX4 (Homo sapiens) (UniProt P36969). Briefly: Primary qHTS Assay for Inhibitors of Recombinant Selenoprotein Glutathione Peroxidase 4 (GPX4) (AID 1845192). Further: potency means the concentration at half of the fitted maximal effect; nearly all actives have a fitted effect of over 65% in size. To be noted: outcome: dose series up to 50 µM unless noted. In short, it runs like this: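 qHTS, GR-coupled: GPX4 200 nM + cpd 30 min RT → GSH 1 mM, NADPH 0.5 mM, GR 100 nM → CHP 0.5 mM start; fluor 340/450 at t0 and t15 min; no-enzyme wells as control.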

Experiment [16] is described as follows: qHTS drug screen for cell cycle checkpoint inhibitors in PARPi-resistant BRCA-mutant ovarian cancer cell lines. (AID 1963452; calls by dose curve). Particulars: PEO1/OlaR viability, CellTiter-Glo luminescence, 96 h, stronger effect = lower value. The method in brief: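 PEO1, PEO4 and PEO1/OlaR ovarian cancer cells, 600 per well, exposed 96 h at 37C to a dilution series. Viability read by CellTiter-Glo luminescence, normalized to DMSO and empty wells; activity summarized as Z-AUC.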

The nature of experiment [17]: AP1 Signaling Pathway (AID 357; active means well fitted curve in either direction with a large enough effect, not every such curve was filed as active;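 further: ME-180 reporter cells stimulated with EGF at its EC50 level; on the % scale 0 is the no-effect control and ±100 the full control effect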). To be noted: ME-180 (cervical carcinoma) AP-1-bla reporter, EGF-induced, beta-lactamase ratio, 5 h; at 7.69 µM (top of the series) unless noted. The method in brief:
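Beta-lactamase reporter under AP-1 response element, ME-180 background. Stimulus: EC50 EGF. Compound exposure 5 h, 37 °C. Detection: CCF4, 2.5 h RT, 460/530 nm. Values: AC50 from titration.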

Experiment [18] in a line: NFAT Signaling Pathway (AID 444; active means well fitted curve in either direction with a large enough effect, not every such curve was filed as active;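 further: carbachol stimulus at about its EC50 of 1 µM final; on the % scale 0 is the no-effect control and ±100 the full control effect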). Particulars: Jurkat NFAT-bla M1, carbachol, beta-lactamase ratio, 5 h; at 7.69 µM (top of the series) unless noted. In short, it runs like this:
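Jurkat cells carrying an NFAT-driven β-lactamase reporter and co-transfected muscarinic M1 receptor were treated with compound plus carbachol (1 uM final, an EC50 level) for 5 h at 37 °C. CCF4 loading followed for 1 h at RT; 460/530 nm ratio gave %activity.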

The target in experiment [19] is Mitogen-activated protein kinase 10 (Mus musculus) (UniProt Q61831). Briefly: JNK3 AlphaScreen Assay (AID 530; active means well fitted curve in either direction with a large enough effect, not every such curve was filed as active;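 further: kinase came from lysate of stimulated human HepG2 cells; signal reports phosphorylation of biotinylated GST-cJun 1-79 at Ser73 with 10 µM ATP; on the % scale 0 is the no-effect control and ±100 the full control effect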). In short, it runs like this: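 Phosphorylation of biotinylated GST-cJun(1-79) at Ser73 is measured by AlphaScreen proximity luminescence. Enzyme is JNK3 in HepG2 lysates activated with interleukin-1beta and tumor necrosis factor alpha; ATP is 10 uM final.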

Experiment [20] concerns the target Dual specificity protein kinase CLK4 (Homo sapiens) (UniProt Q9HAZ1). As to the kind of experiment: qHTS Assay for Inhibitors of CDC-like Kinase 4 (ADP-FP Assay) (AID 1795).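 Further: recombinant human CLK4 phosphorylating RS repeat peptide at 1 µM ATP; on the % scale 0 is the no-effect control and ±100 the full control effect; nearly all actives have a fitted effect of over 60% in size.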 In short, it runs like this:
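Kinase activity was measured as ADP production using Transcreener orange tracer (4 nM) and ADP antibody (1 ug/mL) fluorescence polarization, with ADP calculated from a calibration curve. The 1 h reaction contained 6.25 nM Clk4, 1 uM ATP and 100 uM RS peptide at pH 7.5 with Mg2+.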

Where [21] appears, read: measured here: cell count channel max response.
[22] abbreviates: measured here: lipid channel max response.

Sequence of Dual specificity protein kinase CLK4 (Homo sapiens) (Q9HAZ1 whole entry, looked up): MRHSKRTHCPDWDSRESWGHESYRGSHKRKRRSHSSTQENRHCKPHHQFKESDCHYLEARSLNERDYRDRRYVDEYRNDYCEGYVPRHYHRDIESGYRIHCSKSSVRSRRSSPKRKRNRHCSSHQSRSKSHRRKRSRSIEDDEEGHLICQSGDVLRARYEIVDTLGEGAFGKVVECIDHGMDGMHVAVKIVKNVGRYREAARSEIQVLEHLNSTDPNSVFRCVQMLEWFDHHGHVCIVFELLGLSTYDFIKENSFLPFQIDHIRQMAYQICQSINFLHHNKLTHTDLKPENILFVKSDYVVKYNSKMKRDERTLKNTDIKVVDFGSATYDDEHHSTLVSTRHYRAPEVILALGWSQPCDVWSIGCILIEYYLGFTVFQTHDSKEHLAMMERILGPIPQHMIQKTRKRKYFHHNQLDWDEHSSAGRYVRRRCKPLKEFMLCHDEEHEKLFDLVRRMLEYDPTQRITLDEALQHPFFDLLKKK
Sequence of Lysosomal acid glucosylceramidase (Homo sapiens) (P04062 whole entry, looked up): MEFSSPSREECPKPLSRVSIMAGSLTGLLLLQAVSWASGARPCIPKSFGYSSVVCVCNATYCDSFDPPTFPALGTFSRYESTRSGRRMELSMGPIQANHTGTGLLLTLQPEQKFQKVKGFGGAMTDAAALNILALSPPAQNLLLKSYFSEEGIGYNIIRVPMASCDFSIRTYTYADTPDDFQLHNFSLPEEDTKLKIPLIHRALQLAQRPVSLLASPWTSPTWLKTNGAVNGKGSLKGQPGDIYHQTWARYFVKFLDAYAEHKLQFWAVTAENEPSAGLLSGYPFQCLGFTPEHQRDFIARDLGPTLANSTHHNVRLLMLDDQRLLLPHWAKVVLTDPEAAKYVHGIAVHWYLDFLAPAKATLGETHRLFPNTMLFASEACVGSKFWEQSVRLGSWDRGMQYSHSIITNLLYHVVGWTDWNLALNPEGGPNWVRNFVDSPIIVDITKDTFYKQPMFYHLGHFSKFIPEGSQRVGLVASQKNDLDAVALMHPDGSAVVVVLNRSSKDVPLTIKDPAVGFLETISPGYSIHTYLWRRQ
Sequence of Ubiquitin carboxyl-terminal hydrolase 1 (Homo sapiens) (O94782 whole entry, looked up): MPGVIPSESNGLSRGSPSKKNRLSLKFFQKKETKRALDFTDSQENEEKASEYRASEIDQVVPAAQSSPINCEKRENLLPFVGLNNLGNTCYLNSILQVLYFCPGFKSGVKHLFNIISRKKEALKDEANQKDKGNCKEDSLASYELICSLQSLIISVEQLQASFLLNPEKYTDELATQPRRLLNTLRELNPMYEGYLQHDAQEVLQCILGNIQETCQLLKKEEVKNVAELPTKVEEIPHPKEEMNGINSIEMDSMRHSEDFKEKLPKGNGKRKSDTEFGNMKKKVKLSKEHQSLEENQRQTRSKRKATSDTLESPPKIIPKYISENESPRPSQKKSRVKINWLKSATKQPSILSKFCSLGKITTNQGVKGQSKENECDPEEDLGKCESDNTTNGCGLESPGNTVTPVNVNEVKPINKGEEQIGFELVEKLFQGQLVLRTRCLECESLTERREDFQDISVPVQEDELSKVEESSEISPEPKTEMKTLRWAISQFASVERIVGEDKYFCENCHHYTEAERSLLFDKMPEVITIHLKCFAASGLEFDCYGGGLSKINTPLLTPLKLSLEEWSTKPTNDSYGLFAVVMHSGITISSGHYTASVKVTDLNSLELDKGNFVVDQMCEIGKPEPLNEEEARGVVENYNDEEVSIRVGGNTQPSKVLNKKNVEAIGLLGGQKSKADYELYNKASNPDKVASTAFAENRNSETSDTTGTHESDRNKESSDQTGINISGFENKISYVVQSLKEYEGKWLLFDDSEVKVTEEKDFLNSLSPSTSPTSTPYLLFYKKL
Sequence of Glucocorticoid receptor (Homo sapiens) (P04150 whole entry, looked up): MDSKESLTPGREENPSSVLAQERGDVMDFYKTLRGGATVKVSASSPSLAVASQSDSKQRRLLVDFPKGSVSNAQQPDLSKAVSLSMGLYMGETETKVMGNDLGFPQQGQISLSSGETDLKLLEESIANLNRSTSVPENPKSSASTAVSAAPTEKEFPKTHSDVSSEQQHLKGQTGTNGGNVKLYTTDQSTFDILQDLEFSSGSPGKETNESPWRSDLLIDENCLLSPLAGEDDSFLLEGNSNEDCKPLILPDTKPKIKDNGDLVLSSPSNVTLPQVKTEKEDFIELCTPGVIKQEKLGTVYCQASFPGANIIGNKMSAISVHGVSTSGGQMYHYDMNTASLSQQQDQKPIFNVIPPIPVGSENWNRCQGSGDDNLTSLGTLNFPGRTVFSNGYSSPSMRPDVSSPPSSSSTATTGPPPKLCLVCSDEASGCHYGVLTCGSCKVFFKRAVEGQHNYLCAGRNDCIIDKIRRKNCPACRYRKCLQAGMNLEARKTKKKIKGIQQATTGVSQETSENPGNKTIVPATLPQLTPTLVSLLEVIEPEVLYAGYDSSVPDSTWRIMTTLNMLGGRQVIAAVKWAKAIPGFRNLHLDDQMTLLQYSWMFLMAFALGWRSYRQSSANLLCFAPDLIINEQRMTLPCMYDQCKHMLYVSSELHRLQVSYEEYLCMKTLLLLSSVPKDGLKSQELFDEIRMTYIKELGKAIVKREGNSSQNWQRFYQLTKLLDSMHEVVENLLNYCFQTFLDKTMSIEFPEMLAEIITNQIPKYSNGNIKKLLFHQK
Sequence of 3',5'-cyclic-AMP phosphodiesterase 4B (Homo sapiens) (Q07343 whole entry, looked up): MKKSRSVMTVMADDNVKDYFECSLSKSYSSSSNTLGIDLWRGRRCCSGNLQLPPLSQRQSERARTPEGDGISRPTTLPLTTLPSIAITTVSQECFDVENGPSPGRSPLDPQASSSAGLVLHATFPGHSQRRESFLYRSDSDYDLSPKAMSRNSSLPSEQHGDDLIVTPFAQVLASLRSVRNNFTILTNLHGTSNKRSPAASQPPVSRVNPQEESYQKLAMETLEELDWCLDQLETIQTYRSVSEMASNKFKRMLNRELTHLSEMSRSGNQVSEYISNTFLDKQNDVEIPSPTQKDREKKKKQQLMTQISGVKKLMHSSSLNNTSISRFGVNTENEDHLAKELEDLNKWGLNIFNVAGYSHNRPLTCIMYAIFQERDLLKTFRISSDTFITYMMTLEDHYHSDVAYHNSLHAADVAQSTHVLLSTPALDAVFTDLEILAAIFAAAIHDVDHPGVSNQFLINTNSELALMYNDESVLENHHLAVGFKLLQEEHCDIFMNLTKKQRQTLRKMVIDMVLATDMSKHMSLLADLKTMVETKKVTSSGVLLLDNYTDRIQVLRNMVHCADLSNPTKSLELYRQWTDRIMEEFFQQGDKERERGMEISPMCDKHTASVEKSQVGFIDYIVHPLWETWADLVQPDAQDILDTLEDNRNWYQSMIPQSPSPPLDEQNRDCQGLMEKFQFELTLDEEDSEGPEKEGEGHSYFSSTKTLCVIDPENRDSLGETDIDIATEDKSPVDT
Sequence of Cytochrome P450 1A2 (Homo sapiens) (P05177 whole entry, looked up): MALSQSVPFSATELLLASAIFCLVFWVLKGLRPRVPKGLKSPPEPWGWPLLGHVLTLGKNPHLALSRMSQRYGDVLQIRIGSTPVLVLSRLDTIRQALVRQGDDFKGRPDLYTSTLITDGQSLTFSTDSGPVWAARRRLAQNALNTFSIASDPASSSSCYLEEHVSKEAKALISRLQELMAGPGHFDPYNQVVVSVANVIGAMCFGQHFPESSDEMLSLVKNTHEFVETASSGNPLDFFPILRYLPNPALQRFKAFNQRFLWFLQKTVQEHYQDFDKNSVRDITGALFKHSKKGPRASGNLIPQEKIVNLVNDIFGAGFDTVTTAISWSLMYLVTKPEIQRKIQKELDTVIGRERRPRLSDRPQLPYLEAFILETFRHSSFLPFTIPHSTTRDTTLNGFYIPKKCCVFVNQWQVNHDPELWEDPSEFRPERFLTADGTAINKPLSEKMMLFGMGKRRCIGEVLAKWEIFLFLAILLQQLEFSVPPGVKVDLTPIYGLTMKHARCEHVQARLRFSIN
Sequence of Glutathione peroxidase 1 (Homo sapiens) (P07203 whole entry, looked up): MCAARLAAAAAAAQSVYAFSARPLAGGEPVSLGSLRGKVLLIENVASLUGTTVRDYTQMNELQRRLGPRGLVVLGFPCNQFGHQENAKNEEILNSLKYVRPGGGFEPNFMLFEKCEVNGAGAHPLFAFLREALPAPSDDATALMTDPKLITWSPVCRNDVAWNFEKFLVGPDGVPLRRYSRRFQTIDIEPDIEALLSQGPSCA
Sequence of Phospholipid hydroperoxide glutathione peroxidase GPX4 (Homo sapiens) (P36969 whole entry, looked up): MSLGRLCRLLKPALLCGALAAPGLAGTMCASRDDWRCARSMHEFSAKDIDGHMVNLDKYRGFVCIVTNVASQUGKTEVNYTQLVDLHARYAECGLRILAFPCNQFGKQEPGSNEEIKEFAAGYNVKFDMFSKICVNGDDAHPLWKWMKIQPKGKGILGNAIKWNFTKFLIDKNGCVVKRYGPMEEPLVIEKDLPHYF

As for `CN(C)c1ncc2nc(-c3ccccc3)c(=O)n(Cc3ccc(F)cc3)c2n1`, the Potency in experiment [1] is > 11.4 µM (inactive); in [2], 12.6 µM (active); in [4], > 9.22 µM (inactive); in [5] it was > 46 µM (inactive); in [7] it was 501 nM (active). The activity, negative = inhibition in [3] is 178% [activator] (active). Moreover, the Potency entry in experiment [6], in experiment [9], in [10] and in experiment [11] was “inactive” throughout. Besides, in [8], the activity change, negative = inhibition was 0.549% (inactive). The max response was found to be 7.88% in experiment [8] (setting [21]) and 4.69% in [8] (setting [22]).
Turning to `CC1(C)C(N(O)C(=O)Nc2ccc(Cl)cc2)N(c2ccc(Cl)cc2)C(=O)N1CC(=O)N/N=C/C=C/c1ccc([N+](=O)[O-])o1` (configuration not stated), the Potency in experiment [12] is 7.42 µM (active); in [13], 8.33 µM (active); in [15], 14.3 µM (active). Further, the Potency entry in [14] is “inactive”. Besides, the Z-AUC in experiment [16] is 1.66 (inactive); in [16] (measured here: PEO1 parental Z-AUC), 1.13; in experiment [16] (measured here: PEO4 Z-AUC), 1.09.
Regarding `CN(C)c1ncc2nc(-c3ccccc3)c(=O)n(-c3ccccc3)c2n1`, the Potency was > 11.4 µM (inactive) in experiment [1]; 0.398 µM (active) in experiment [2]; > 9.22 µM (inactive) in experiment [4]; > 46 µM (inactive) in experiment [5]; 631 nM (active) in experiment [7]. The activity change, negative = inhibition in experiment [17] is 15.6% (inactive); in experiment [18], 23.9% (inactive); in experiment [8] it was -3.18% (inactive). Moreover, the compound was classed as inactive in experiment [19]. Further, the max response in [8] (setting [21]) came to 22.5%; in experiment [8] (setting [22]), 15.8%. Besides, the Potency result in experiment [9], in experiment [10] and in experiment [11] was “inactive” throughout.
With `N#Cc1ccccc1-c1nc(NCCN2CCOCC2)c2ccccc2n1`, the Potency in experiment [1] is > 11.4 µM (inactive); in experiment [4] it was > 46 µM (inactive); in experiment [5] it was > 46 µM (inactive). The activity change, negative = inhibition in [17] is 1.04% (inactive); in experiment [18] it was -3.19% (inactive); in experiment [8], 4.61% (inactive). For the same compound, in experiment [3], the activity, negative = inhibition was 2.02% (inactive). Also, the call in experiment [19] was inactive. Moreover, the Potency result in [6], in [20] and in experiment [11] was “inactive” in each case. For the same compound, the max response in experiment [8] (setting [21]) was 14.8%; in experiment [8] (setting [22]) it was 18.6%.
